Measured values: PubChem BioAssay (NCATS)
Unmarked numbers belong to inactive results. Inconclusive results are not listed. Entries that show only a call come without a potency. The source made the active and inactive calls. Unless noted, the call rests on the fitted dose curve; in most records, active means well fitted curve in the direction sought with a large enough effect; inconclusive means small, poorly fitted or top-dose-only effect, or another doubt; inactive means no such curve, though single readings can be large; an effect the other way counts as inactive or inconclusive.

Tests used:
[1] = target: Cytochrome P450 3A4 (Homo sapiens) (UniProt P08684); experiment: qHTS Assay for Activators of Cytochrome P450 3A4 (AID 885); further: nearly all actives have a fitted effect of over 65% in size
Summary of the method: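 20nM CYP3A4 + 25uM Luciferin-PPXE (=KM), 200mM KPO4; cpd 10 min RT; NADPH regen, 60 min RT; stop w/ detection buffer, 20 min; luminescence. Normalized to 57 uM ketoconazole.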

[2] = target: Cytochrome P450 2C19 (Homo sapiens) (UniProt P33261); experiment: qHTS Assay for Inhibitors and Substrates of Cytochrome P450 2C19 (AID 899); further: potency means the concentration at half of the fitted maximal effect; nearly all actives have a fitted effect of over 60% in size
Summary of the method: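 Luminescent read-out of luciferin formed from Luciferin-H EGE (10uM, equal to KM). Enzyme 5nM in 50mM KPO4; compound added, 10 min at 37C, then NADPH regenerating system for 60 min at 37C. Full inhibition defined by 57uM ketoconazole.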

[3] = target: Dual specificity protein kinase CLK4 (Homo sapiens) (UniProt Q9HAZ1); experiment: qHTS Assay for Inhibitors of CDC-like Kinase 4 (Kinase-Glo Assay) (AID 1770); further: nearly all actives have a fitted effect of over 65% in size; further: potency means the concentration at half of the fitted maximal effect
Summary of the method: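 Clk4 25 nM, RS peptide 100 uM, ATP 1 uM, pH 7.5 Tris, 10 mM MgCl2, 2.5 mM DTT; 4.5 h RT; ATP depletion read by Kinase-Glo luminescence.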

[4] = target: Dual specificity protein kinase CLK4 (Homo sapiens) (UniProt Q9HAZ1); experiment: qHTS Assay for Inhibitors of CDC-like Kinase 4 (ADP-Glo Assay) (AID 1771); further: nearly all actives have a fitted effect of over 70% in size; further: potency means the concentration at half of the fitted maximal effect
Summary of the method: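 Luminescence from ADP-Glo reports ADP produced by 25 nM Clk4 acting on 100 uM RS repeat peptide with 1 uM ATP over 1 hr at room temperature; residual ATP is depleted before ADP is converted to ATP for detection.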

[5] = target: Cytochrome P450 2D6 (Homo sapiens) (UniProt P10635); experiment: qHTS Assay for Inhibitors and Substrates of Cytochrome P450 2D6 (AID 891); further: potency means the concentration at half of the fitted maximal effect; nearly all actives have a fitted effect of over 60% in size
Summary of the method: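 Human CYP2D6 (5 nM) with 30 uM Luciferin-ME EGE (at Km) in 100 mM KPO4, compound preincubated 10 min, then NADPH regeneration system for 60 min at room temperature. Luciferin read by luminescence; normalized to 1.43 uM quinidine.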

[6] = target: Dual specificity protein kinase CLK4 (Homo sapiens) (UniProt Q9HAZ1); experiment: qHTS Assay for Inhibitors of CDC-like Kinase 4 (ADP-FP Assay) (AID 1795); further: nearly all actives have a fitted effect of over 60% in size; further: potency means the concentration at half of the fitted maximal effect
Summary of the method: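 Kinase activity was followed as ADP output, converted from fluorescence polarization with a calibration curve. Reactions ran one hour at low ATP (1 uM) with RS peptide substrate.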

[7] = target: Cytochrome P450 1A2 (Homo sapiens) (UniProt P05177); experiment: p450-cyp1a2 (AID 410; calls by dose curve; further: potency means the concentration at half of the fitted maximal effect)
Summary of the method: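 Luminescent readout of luciferin formed from Luciferin-ME by human CYP1A2; data normalized against complete inhibition by 57 uM furafylline. Enzyme 20nM, substrate 100uM at Km, 100mM KPO4 buffer, 60 min reaction at room temperature.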

[8] = target: Cytochrome P450 3A4 (Homo sapiens) (UniProt P08684); experiment: qHTS Assay for Inhibitors and Substrates of Cytochrome P450 3A4 (AID 884); further: nearly all actives have a fitted effect of over 50% in size; further: potency means the concentration at half of the fitted maximal effect
Summary of the method: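 20 nM human CYP3A4 with 25 uM Luciferin-PPXE (at KM) in 200 mM KPO4, preincubated 10 min with compound; NADPH regeneration started a 60 min RT reaction. Luciferin detected by luminescence, normalized to 57 uM ketoconazole as full inhibition.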

[9] = qHTS Assay for Identification of Small Molecule Agonists for Hypoxia Response Element Signaling Pathway (AID 914; active means well fitted activation curve with a large enough effect in the signal ratio, with a control signal flat, not every such curve was filed as active; the % refers to the signal ratio; further: potency means the concentration at half of the fitted maximal effect); conditions: ME-180 (cervical carcinoma) HRE-bla reporter, beta-lactamase ratio, CoCl2, 17 h; activation: hits give high values
Summary of the method: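 Cells were plated overnight, pin-dosed with compound in a titration series, co-stimulated with EC50 CoCl2 and incubated 17 hours at 37 degrees Celsius. CCF4 substrate was then loaded, and AC50 values came from the 460nm/530nm ratio.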

Chain of Cytochrome P450 2D6 (Homo sapiens) (P10635 whole entry, looked up): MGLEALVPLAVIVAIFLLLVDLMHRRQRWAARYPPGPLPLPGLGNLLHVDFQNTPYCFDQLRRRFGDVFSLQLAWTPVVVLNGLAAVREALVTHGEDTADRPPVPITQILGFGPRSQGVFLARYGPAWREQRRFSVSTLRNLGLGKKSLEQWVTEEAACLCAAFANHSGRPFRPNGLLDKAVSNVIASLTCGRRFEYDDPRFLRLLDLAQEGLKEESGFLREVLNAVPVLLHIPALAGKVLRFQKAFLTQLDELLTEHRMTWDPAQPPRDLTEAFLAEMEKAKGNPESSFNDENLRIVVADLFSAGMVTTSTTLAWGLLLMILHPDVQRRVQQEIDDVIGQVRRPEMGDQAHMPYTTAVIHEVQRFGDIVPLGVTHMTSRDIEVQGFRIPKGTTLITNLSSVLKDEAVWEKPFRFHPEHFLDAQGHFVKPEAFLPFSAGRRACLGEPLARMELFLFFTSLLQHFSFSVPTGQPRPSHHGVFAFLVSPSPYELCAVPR
Chain of Dual specificity protein kinase CLK4 (Homo sapiens) (Q9HAZ1 whole entry, looked up): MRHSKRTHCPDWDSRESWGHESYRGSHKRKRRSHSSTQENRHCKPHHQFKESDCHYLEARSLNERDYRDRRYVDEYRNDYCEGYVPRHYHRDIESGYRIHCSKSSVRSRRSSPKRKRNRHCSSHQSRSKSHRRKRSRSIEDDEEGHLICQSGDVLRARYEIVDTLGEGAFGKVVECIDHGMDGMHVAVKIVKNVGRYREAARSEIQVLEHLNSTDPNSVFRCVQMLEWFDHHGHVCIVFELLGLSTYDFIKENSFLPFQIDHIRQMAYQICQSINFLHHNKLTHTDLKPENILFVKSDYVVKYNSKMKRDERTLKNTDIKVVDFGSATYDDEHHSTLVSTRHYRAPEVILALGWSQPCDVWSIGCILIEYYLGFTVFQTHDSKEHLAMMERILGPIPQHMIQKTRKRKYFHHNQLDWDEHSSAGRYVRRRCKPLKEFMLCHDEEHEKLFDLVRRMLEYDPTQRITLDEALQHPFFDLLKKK
Chain of Cytochrome P450 1A2 (Homo sapiens) (P05177 whole entry, looked up): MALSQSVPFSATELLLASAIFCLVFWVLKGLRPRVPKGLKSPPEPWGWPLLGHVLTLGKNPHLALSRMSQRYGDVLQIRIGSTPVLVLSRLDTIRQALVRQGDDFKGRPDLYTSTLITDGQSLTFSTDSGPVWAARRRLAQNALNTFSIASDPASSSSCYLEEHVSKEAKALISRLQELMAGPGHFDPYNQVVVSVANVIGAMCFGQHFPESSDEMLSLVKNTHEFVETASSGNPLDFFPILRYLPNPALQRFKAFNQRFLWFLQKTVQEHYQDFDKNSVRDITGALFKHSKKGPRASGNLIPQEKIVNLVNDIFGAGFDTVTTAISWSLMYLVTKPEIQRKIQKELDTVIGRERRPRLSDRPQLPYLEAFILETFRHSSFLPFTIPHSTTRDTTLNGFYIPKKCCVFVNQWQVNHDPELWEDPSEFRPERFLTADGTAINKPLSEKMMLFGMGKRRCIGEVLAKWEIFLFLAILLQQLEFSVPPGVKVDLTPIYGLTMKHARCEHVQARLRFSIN
Chain of Cytochrome P450 3A4 (Homo sapiens) (P08684 whole entry, looked up): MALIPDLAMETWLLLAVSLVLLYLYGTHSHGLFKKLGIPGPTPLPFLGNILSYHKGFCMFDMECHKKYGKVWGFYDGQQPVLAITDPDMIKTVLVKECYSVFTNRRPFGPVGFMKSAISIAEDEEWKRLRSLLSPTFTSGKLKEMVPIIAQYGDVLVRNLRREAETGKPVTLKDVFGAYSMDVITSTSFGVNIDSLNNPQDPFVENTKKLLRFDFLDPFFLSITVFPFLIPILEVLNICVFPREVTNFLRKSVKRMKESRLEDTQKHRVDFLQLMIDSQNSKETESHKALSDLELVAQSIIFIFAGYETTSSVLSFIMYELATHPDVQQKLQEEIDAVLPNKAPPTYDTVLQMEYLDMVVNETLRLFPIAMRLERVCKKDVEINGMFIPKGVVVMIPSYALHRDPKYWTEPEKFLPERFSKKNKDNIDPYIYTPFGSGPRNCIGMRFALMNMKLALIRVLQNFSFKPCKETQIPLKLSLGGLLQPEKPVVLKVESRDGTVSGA
Chain of Cytochrome P450 2C19 (Homo sapiens) (P33261 whole entry, looked up): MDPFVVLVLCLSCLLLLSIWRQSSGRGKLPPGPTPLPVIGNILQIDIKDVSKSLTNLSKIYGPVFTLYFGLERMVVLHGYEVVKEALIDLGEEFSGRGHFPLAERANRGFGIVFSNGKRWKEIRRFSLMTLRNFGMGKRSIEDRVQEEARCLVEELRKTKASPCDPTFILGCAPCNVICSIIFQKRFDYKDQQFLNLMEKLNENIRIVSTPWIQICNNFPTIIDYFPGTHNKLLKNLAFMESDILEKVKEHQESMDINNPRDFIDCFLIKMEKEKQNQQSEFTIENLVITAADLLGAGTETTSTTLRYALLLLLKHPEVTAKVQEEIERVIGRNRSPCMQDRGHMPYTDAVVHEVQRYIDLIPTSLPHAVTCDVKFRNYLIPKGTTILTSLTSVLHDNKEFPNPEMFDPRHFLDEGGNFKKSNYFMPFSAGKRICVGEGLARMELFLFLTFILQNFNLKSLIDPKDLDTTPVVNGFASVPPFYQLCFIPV

CN(C)c1ccc(-c2nccc(Nc3ccc(F)cc3)n2)cc1
outcome [1]: inactive
Potency [2]: 3.16 µM (active)
Potency [3]: 17.8 µM (active)
Potency [4]: 14.1 µM (active)

CCNc1ncc2nc(CCc3ccccc3)c(=O)n(CCC#N)c2n1
outcome [1]: inactive
Potency [5]: 0.158 µM (active)
Potency [3]: inactive
Potency [4]: inactive
Potency [6]: inactive

COc1ccccc1CNc1ccnc(-c2cccnc2)n1
Potency [3]: 28.2 µM (active)
Potency [4]: 28.2 µM (active)

COc1ccccc1-c1nccc(NCc2cccs2)n1
Potency [3]: inactive
Potency [4]: inactive

COc1ccc(Oc2ncc3nc(-c4ccc(F)cc4)c(=O)n(C[C@H]4CCCO4)c3n2)cc1
Potency [3]: inactive
Potency [4]: inactive

COc1ccc(CNc2ncncc2-c2ccccc2OC)c(OC)c1
Potency [7]: 5.01 µM (active)
Potency [8]: 0.316 µM (active)
Potency [2]: 2 µM (active)
Potency [3]: inactive
Potency [4]: inactive

COc1cccc(Nc2ncc3nc(-c4cccs4)c(=O)n(C[C@H]4CCCO4)c3n2)c1
Potency [3]: inactive
Potency [4]: inactive
Potency [6]: inactive

Cc1cccc(CNc2ncncc2-c2ccccc2C)c1
Potency [8]: 0.398 µM (active)
Potency [5]: 3.98 µM (active)
Potency [3]: inactive
Potency [4]: inactive
Potency [6]: inactive

COc1cccc(-c2nc(NC3CC3)c3ccccc3n2)c1
Potency [8]: 1.26 µM (active)
outcome [1]: inactive
Potency [5]: 7.94 µM (active)
Potency [3]: 7.08 µM (active)
Potency [4]: 7.08 µM (active)

CN(C)c1ccc(-c2cncnc2NCCN2CCOCC2)cc1
Potency [8]: 3.16 µM (active)
Potency [2]: 6.31 µM (active)
Potency [9]: 1.26 µM (active)
Potency [3]: inactive
Potency [4]: inactive

COc1cccc(-c2cncnc2NCCN2CCOCC2)c1
Potency [7]: 15.8 µM (active)
outcome [1]: inactive
Potency [9]: 2.51 µM (active)
Potency [3]: inactive
Potency [4]: inactive

COCCn1c(=O)c(-c2ccccc2)nc2cnc(Oc3cccc(Cl)c3)nc21
Potency [7]: 1 µM (active)
outcome [1]: inactive
Potency [3]: inactive

CC(=O)NCCNc1nc(-c2cccc(C#N)c2)nc2ccccc12
Potency [3]: 28.2 µM (active)

Cn1c(=O)c(-c2ccccc2)nc2cnc(N3CCOCC3)nc21
Potency [7]: 2 µM (active)
Potency [8]: inactive
Potency [4]: inactive
Potency [6]: inactive

COc1ccc(-c2nc3cnc(N4CCN(C)CC4)nc3n(CCc3ccccc3)c2=O)cc1
Potency [7]: inactive
Potency [8]: inactive
Potency [9]: 3.16 µM (active)
Potency [3]: inactive
Potency [6]: inactive

COc1ccc2[nH]cc(CCNc3ncnc4ccc(-c5ccoc5)cc34)c2c1
Potency [7]: 0.316 µM (active)
Potency [8]: 3.98 µM (active)
outcome [1]: inactive
Potency [5]: 5.01 µM (active)
Potency [2]: 7.94 µM (active)
Potency [4]: 0.708 µM (active)
Potency [6]: 0.562 µM (active)

c1ccc(Nc2nc(-c3cccnc3)nc3ccccc23)cc1
Potency [3]: 2.51 µM (active)

COc1ncc2nc(CCc3ccccc3)c(=O)n(-c3ccccc3)c2n1
Potency [7]: 12.6 µM (active)
Potency [4]: inactive
Potency [6]: inactive

COc1ccccc1-c1nc(N2CCN(C)CC2)c2ccccc2n1
Potency [7]: 12.6 µM (active)
outcome [1]: inactive
Potency [4]: inactive
Potency [6]: inactive

COc1ccc(CNc2cc(-c3cccc(NS(C)(=O)=O)c3)ncn2)c(OC)c1
Potency [7]: 15.8 µM (active)
Potency [8]: 2.51 µM (active)
Potency [3]: inactive

O=c1c(-c2cccc(F)c2)nc2cncnc2n1Cc1ccc(F)cc1
Potency [3]: inactive

COc1ccc(-c2nc3cnc(N4CCOCC4)nc3n(-c3ccc(OC)cc3)c2=O)cc1
Potency [7]: 10 µM (active)
Potency [9]: 3.16 µM (active)
Potency [3]: inactive
Potency [6]: inactive

COc1ccc(-c2nc3cnc(Oc4cccc(Cl)c4)nc3n(C[C@H]3CCCO3)c2=O)cc1
Potency [7]: 5.01 µM (active)
outcome [1]: inactive
Potency [3]: inactive

Cc1ccccc1-c1nc(Nc2ccncc2)c2ccccc2n1
Potency [7]: 0.794 µM (active)
Potency [8]: 6.31 µM (active)
outcome [1]: inactive
Potency [4]: 25.1 µM (active)
Potency [6]: inactive

COCCn1c(=O)c(-c2ccc(F)cc2)nc2cnc(Nc3cccc(OC)c3)nc21
Potency [7]: 3.16 µM (active)
Potency [4]: inactive
Potency [6]: inactive

COCCn1c(=O)c(-c2ccc(F)cc2)nc2cnc(Oc3ccccc3)nc21
Potency [7]: 0.794 µM (active)
Potency [3]: inactive
Potency [6]: inactive

CN1CCN(c2ncc3nc(-c4ccccc4)c(=O)n(Cc4cccs4)c3n2)CC1
Potency [4]: inactive
Potency [6]: inactive

COc1ccc(Oc2ncc3nc(-c4cc(F)cc(F)c4)c(=O)n(C4CC4)c3n2)cc1
Potency [4]: inactive
Potency [6]: inactive

CCNc1ncc2ncc(=O)n(Cc3cccc(OC)c3)c2n1
Potency [7]: 3.98 µM (active)
Potency [2]: 2 µM (active)
Potency [3]: 3.16 µM (active)
Potency [6]: 11.2 µM (active)
